High-throughput results deposited in PubChem BioAssay by NMMLSC.
MEKK2mut PB1 HTS – signal of MEK5 binding to mutant human MEKK2 PB1 domain; 290,000 tested, 0.35% active; AID 1530; bead flow cytometry, Alexa488-MEK5 binding to MEKK2 mutant; percent response, % at 10 µM; in the data active = percent response above about 24%, passing the limit was not always enough
GRK2 aptamer HTS – blocks RNA aptamer binding to human GRK2; bead flow cytometry, FAM-aptamer displacement from GRK2; P25098; 330,000 tested, 0.59% active; inhibition of aptamer binding, % at 10 µM; AID 488847;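 active = inhibition of aptamer binding above 40%, roughly 3 SD of noise, on plates passing a quality check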;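 note: median bead fluorescence of bound FAM aptamer so fluorescent compounds give negative values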
Target sequence (P25098 whole entry, looked up): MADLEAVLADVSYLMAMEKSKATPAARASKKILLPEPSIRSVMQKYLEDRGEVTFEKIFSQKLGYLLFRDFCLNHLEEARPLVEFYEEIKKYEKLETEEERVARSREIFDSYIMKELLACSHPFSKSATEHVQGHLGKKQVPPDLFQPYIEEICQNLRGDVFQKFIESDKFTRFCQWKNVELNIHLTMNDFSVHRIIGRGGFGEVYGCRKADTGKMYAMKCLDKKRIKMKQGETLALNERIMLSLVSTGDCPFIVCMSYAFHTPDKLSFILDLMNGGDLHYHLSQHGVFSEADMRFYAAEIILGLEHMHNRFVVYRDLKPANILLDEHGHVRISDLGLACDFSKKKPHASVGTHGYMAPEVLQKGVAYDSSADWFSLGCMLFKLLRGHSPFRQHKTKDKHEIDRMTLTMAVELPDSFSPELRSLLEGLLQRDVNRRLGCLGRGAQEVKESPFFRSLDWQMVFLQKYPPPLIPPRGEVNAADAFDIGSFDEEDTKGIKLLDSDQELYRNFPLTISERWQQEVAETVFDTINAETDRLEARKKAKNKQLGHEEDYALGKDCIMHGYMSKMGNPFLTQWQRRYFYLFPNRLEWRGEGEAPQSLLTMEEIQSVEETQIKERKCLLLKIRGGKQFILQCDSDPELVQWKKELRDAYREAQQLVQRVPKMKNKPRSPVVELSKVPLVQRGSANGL
MEKK3 PB1 HTS – modulators (inhibitors or enhancers) of MEK5 binding to human MEKK3 PB1 domain; Q99759; bead-based flow cytometry, Alexa488-MEK5 binding to MEKK3; actives lie on both sides; 0 = blocked by unlabeled MEK5, 100 = vehicle; binding response (% of control), % at 10 µM; 290,000 tested, 1.4% active; AID 1529;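 active = binding response more than 3 SD above or below the average of its plate-row segment, actives on both sides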;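 note: Alexa488 bead fluorescence after subtracting the streptavidin-only scavenger bead signal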
MEKK2wt PB1 HTS – raises or lowers MEK5 binding to wildtype human MEKK2 PB1 domain; Q9Y2U5; bead flow cytometry, Alexa488-MEK5 binding to MEKK2 WT; actives lie on both sides; binding response (% of control), % at 10 µM; 290,000 tested, 1.1% active; AID 1531; in the data active = binding response below about 67% or above about 130%
MEKK2wt confirm – raises or lowers MEK5 binding to wildtype human MEKK2, retest; AID 1892; binding response (% of control), % at 10 µM; shares compounds with MEKK3 PB1 HTS; 5,900 tested, 2.4% active; bead flow cytometry, Alexa488-MEK5 binding to MEKK2 WT; actives lie on both sides; in the data active = binding response below about 16% or above about 210%; inactive = in between
MEKK2mut confirm – signal of MEK5 binding to mutant human MEKK2, retest | shares compounds with MEKK3 PB1 HTS | bead flow cytometry, Alexa488-MEK5 binding to MEKK2 mutant | percent response, % at 10 µM | 5,900 tested, 2% active; in the data active = percent response mostly above about 71%, no sharp cut-off; inactive = mostly below about 38%;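 note: higher means compound restores mutant binding toward wildtype level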
MEKK3-MEK5 inh – MEKK3-MEK5 PB1 inhibition, single concentration confirmation. shares compounds with MEKK3 PB1 HTS. bead flow cytometry, Alexa488-MEK5 binding to MEKK3; hits give low values. binding response (% of control), % at 10 µM. 5,900 tested, 1.8% active;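 active = binding response below 72% of control, or above a set upper limit, though filed actives all read lower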;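 note: 100% = DMSO only wells and 0% = binding blocked by excess unlabeled MEK5; lower values mean stronger disruption of MEK5 binding to MEKK3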
* = called active by the depositor; ? = inconclusive; · = not tested or not shown; [ ] = dose if it differs, or a comment. Most compounds without a hit are left out; they make up all but 2.5% or so of the library.

SMILES	MEKK2mut PB1 HTS	GRK2 aptamer HTS	MEKK3 PB1 HTS	MEKK2wt PB1 HTS	MEKK2wt confirm	MEKK2mut confirm	MEKK3-MEK5 inh
CN(C)CCCN(C(=O)c1ccc(S(=O)(=O)N2CCCCCC2)cc1)c1nc2ccc(F)cc2s1	21.0	0.0	110.0	158.0*	154.0	37.0	105.0
CCN(CC)CCCNC(=O)c1cc(-c2ccccc2)c(N2CCCCC2)s1	26.0*	0.0	105.0	161.0*	162.0	41.0	107.0
Cc1ccccc1-c1noc(-c2ccccc2C(=O)NCC2CCCO2)n1 (stereo not drawn)	-3.0	0.0	103.0	103.0	·	·	·
Cc1cccc(S(=O)(=O)NC(Cc2c[nH]c3ccccc23)C(=O)O)c1 (stereo not drawn)	0.0	2.0	131.0*	109.0	98.0	0.0	100.0
O=C(Nc1ccc(Cl)cc1)c1nc[nH]c1C(=O)NCCCNC(=O)c1[nH]cnc1C(=O)Nc1ccc(Cl)cc1	·	0.0	·	·	·	·	·
O=C(C[n+]1cc(-c2ccc(Cl)c(Cl)c2)n2c1CCC2)OCc1ccccc1	1.0	0.0	155.0*	123.0	109.0	3.0	97.0
C(=C\c1nc(N2CCCCCC2)c2ccccc2n1)/c1ccccc1	17.0	1.0	100.0	144.0*	154.0	19.0	108.0
O=C(O)CCC(=O)OCCCc1cc2ccccc2c(=O)o1	·	18.0	·	·	·	·	·
O=c1c2c3c(sc2nc2n1CCCC2)CCC3	-13.0	1.0	72.0*[inhibitor]	80.0	99.0	-6.0	100.0
Cc1cccc(C(=O)N[C@H](C(=O)Nc2nc3ccccc3[nH]2)C(C)C)c1	5.0	0.0	132.0*	120.0	99.0	-5.0	102.0
COc1ccc(CCNC(=O)C(=O)NCc2ccccn2)cc1	5.0	1.0	135.0*	117.0	98.0	-7.0	98.0
c1ccc(CCNCCCOc2cccc3ccccc23)cc1	33.0*	0.0	118.0	161.0*	151.0	37.0	108.0
Cc1ccc(NS(=O)(=O)c2cccc(C(=O)N/N=C/c3ccc4c(c3)OCCO4)c2)c(C)c1	0.0	0.0	129.0*	110.0	97.0	-3.0	98.0
COc1ccc(/C=C(\NC(=O)c2ccccc2)C(=O)NC2CCS(=O)(=O)C2)cc1 (stereo not drawn)	-3.0	0.0	99.0	97.0	·	·	·
NC(=O)C1CCN(c2oc(/C=C/c3ccc(F)cc3)nc2S(=O)(=O)c2ccccc2)CC1	0.0	1.0	101.0	100.0	·	·	·
CCCCCCn1c(N2CCC(C(N)=O)CC2)nc2c1c(=O)n(C)c(=O)n2C	-21.0	0.0	2.0*[inhibitor]	2.0*[inhibitor]	102.0	4.0	101.0
O=C1c2ccccc2NC2(CCCC2)N1O	15.0	0.0	110.0	113.0	·	·	·
COc1ccc(OC)c(N/C(=N/C(=S)Nc2ccccc2)Nc2nc(C)cc(C)n2)c1	-49.0	0.0	48.0*[inhibitor]	54.0	88.0	-4.0	99.0
O=[N+]([O-])c1c(Nc2ccc(O)cc2)cc(N2CCOCC2)c2nonc12	0.0	5.0	107.0	96.0	·	·	·
COc1ccc(C(=O)CCN2CCc3cc(OC)c(OC)cc3C2)cc1	-47.0	3.0	1.0*[inhibitor]	1.0*[inhibitor]	110.0	-1.0	100.0
COc1cc(OC)cc(C(=O)NNC(=O)c2ccccn2)c1	0.0	0.0	135.0*	106.0	113.0	5.0	105.0
COc1ccccc1NC(=S)N1CCOCC1	0.0	1.0	73.0*[inhibitor]	99.0	100.0	1.0	104.0
O=c1c(N2CCOCC2)c(N2CCOCC2)c1=O	-33.0	2.0	42.0*[inhibitor]	52.0	105.0	2.0	103.0
Nc1cc(=O)[nH]c(SCC(=O)Nc2nc3ccc([N+](=O)[O-])cc3s2)n1	3.0	6.0	107.0	108.0	·	·	·
Nc1nc(COC(=O)C2CC(=O)N(CCc3ccccc3)C2)nc(Nc2ccccc2)n1 (stereo not drawn)	·	0.0	·	·	·	·	·
SMILES	MEKK2mut PB1 HTS	GRK2 aptamer HTS	MEKK3 PB1 HTS	MEKK2wt PB1 HTS	MEKK2wt confirm	MEKK2mut confirm	MEKK3-MEK5 inh
CC1(C)C(C=C(Cl)Cl)C1C(=O)N1CCN(Cc2ccccc2)CC1 (stereo not drawn)	2.0	0.0	95.0	103.0	·	·	·
CC[C@H](C)[C@@H](CN[C@H](CCCCNC)CNC)NCC1CCCC1	8.0	0.0	104.0	141.0*	114.0	8.0	106.0
CCOC(=O)c1ccc(NC(=S)NCCCN2CCOCC2)cc1	-7.0	3.0	95.0	101.0	·	·	·
COc1ccc(N2CCN(C(=O)C(=O)c3cn(CC(=O)N4CCCCCC4)c4ccccc34)CC2)cc1	5.0	8.0	97.0	-5.0*	·	·	·
Clc1ccccc1-c1nc2ccccc2c2nc3ccccc3n12	0.0	3.0	134.0*	103.0	96.0	-7.0	95.0
COC(=O)c1cc(OC)c(OC)cc1NC(=S)N1CCN(c2ccccc2)CC1	-21.0	0.0	1.0*[inhibitor]	2.0*[inhibitor]	102.0	-2.0	103.0
COc1ccc(-c2nsc3c(SCc4ccccc4)ncnc23)cc1	0.0	0.0	144.0*	107.0	97.0	1.0	101.0
Nc1c2c(nc3ccc(Br)cc13)N(c1ccccc1)CC2	6.0	0.0	104.0	117.0	·	·	·
CCOc1cc(C(=O)N(C)CC(=O)Nc2cccc3ccccc23)ccc1OC	·	0.0	·	·	·	·	·
COc1ccc2sc(N(CCCN(C)C)C(=O)c3ccc(S(=O)(=O)N(C)Cc4ccccc4)cc3)nc2c1	·	0.0	·	·	·	·	·
CCC(C)c1ccc(NC(=S)NC(C)C2CCCO2)cc1 (stereo not drawn)	-9.0	1.0	85.0	90.0	·	·	·
COc1ccc(C(=O)Nc2c(N)nc(SCC(=O)NCC3CCCO3)[nH]c2=O)cc1 (stereo not drawn)	1.0	1.0	100.0	104.0	·	·	·
Cc1ccc(NC(=S)NN(C)c2cc(C)nc(C)n2)cc1	1.0	2.0	129.0*	107.0	99.0	1.0	100.0
CC#CC(=O)NCC1(N(C)Cc2ccccc2)Cc2ccccc2C1	3.0	0.0	105.0	103.0	·	·	·
Cc1ccc2nc(Cl)c3cc(C(=O)N(CCN(C)C)Cc4ccco4)sc3c2c1	5.0	0.0	96.0	149.0*	137.0	21.0	104.0
COc1cc(/C=N/NC(=S)Nc2cccc(C(=O)O)c2)ccc1O	2.0	1.0	143.0*	111.0	102.0	9.0	102.0
Nc1ccc(Oc2ccc(Br)cc2)cc1	-1.0	5.0	72.0*[inhibitor]	97.0	104.0	4.0	103.0
CC1(C)Cc2nc3oc4c(NCCCN5CCOCC5)ncnc4c3cc2CO1	0.0	0.0	99.0	97.0	·	·	·
CC1=C(C(=O)O)N2C(=O)C(NC(=O)c3nn(C)cc3[N+](=O)[O-])C2SC1 (stereo not drawn)	139.0*	0.0	?	?	·	·	·
O=C(Cn1c(=O)cnc2ccccc21)Nc1cccc(S(=O)(=O)N2CCOCC2)c1	·	0.0	·	·	·	·	·
O=C(c1noc2c1CCCC2)N1CCCC(N2CCN(c3ccccc3F)CC2)C1 (stereo not drawn)	0.0	0.0	99.0	99.0	·	·	·
COc1ccccc1NC(=O)N1CCOCC1	2.0	0.0	102.0	98.0	·	·	·
N#Cc1ccc(-c2ccc(OCC(O)CN3CCCCC3)cc2)cc1 (stereo not drawn)	1.0	0.0	98.0	109.0	·	·	·
